Experiment [1] concerns Plasmodium falciparum Sir2 (PF13_0152, Sir2A). Briefly: Plasmodium falciparum Sir2A binding compounds – biochemical, small-molecule microarray, 635 nm fluorescence, primary screen (AID 1098).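 Also: score merges spot fluorescence intensity with its signal-to-noise ratio.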 To be noted: fluorescence 635 nm, higher = more signal.
The nature of experiment [2]: probe aDKK1 binding to arrayed compounds – biochemical, biotinylated probe, 635/667 nm fluorescence, primary screen (AID 1099).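 Also: score merges 667nm spot fluorescence with signal to noise across triplicate slides.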 To be noted: small-molecule microarray, higher = more signal.
The nature of experiment [3]: probe aCHRDL2 binding to arrayed compounds – biochemical, biotinylated probe, 635/667 nm fluorescence, primary screen (AID 1100). To be noted: small-molecule microarray, higher = more signal.
Experiment [4] in a line: change in splice reporter luminescence, either direction, cell-based, HEK293, spliceosome inhibition project, primary screen (AID 1101).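 Also: HEK293 cells carrying a splicing-competent luciferase reporter gene; test concentration not given here.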 Conditions: HEK293 splicing luciferase reporter, 24 h, higher = more signal, called active from +8 up or from −8 down.
In experiment [5] the target is Fibroblast growth factor 10 (Homo sapiens) (UniProt O15520). In words: compounds binding fibroblast growth factor 10 – biochemical, small-molecule microarray, 635 nm fluorescence, primary screen (AID 1102). Conditions: FGF10 binding, fluorescence 635 nm, higher = more signal.
Experiment [6] relates to glycogen synthase kinase-3 (GSK3A per assay name; protocol says GSK3B). Briefly: compounds binding glycogen synthase kinase-3 – biochemical, small-molecule microarray, 635 nm fluorescence, GSK3A, primary screen (AID 1103). Also: the record names both GSK3A and GSK3B. Conditions: fluorescence 635 nm, higher = more signal.
For experiment [7], the target named is Epidermal growth factor receptor (Homo sapiens) (UniProt P00533). In words: compounds binding epidermal growth factor receptor – biochemical, small-molecule microarray, 635 nm fluorescence, primary screen (AID 1104).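 Also: score merges 667 nm emission intensity with spot signal to noise over triplicate slides.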 To be noted: EGFR binding, higher = more signal.
For experiment [8], the target named is Follistatin-related protein 3 (Homo sapiens) (UniProt O95633). Briefly: compounds binding follistatin-related protein 3 – biochemical, small-molecule microarray, 635 nm fluorescence, primary screen (AID 1105).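 Also: score merges emission near 667 nm and signal to noise per printed spot across three slides.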 Conditions: FSTL3 binding, higher = more signal.
Experiment [9] addresses Dickkopf-related protein 1 (Homo sapiens) (UniProt O94907). Briefly: small molecules binding DKK1 protein – biochemical, small-molecule microarray, 635 nm fluorescence scan, primary screen (AID 1106).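 Also: score merges emission near 667 nm with signal to noise over three replicate slides.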 Conditions: higher = more signal.
Experiment [10] relates to Inhibin beta A chain (activin A). In words: small molecules binding activin A – biochemical, small-molecule microarray, 635 nm fluorescence scan, primary screen (AID 1107).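 Also: mouse activin A protein probed at 4.33 µg/mL on printed slides; score merges bound-protein fluorescence near 667 nm with spot signal-to-noise.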 To be noted: INHBA, higher = more signal.
Experiment [11] has as its system Human papillomavirus type 1a protein E7 (residues 44-93). In words: small molecules binding HPV E7 44-93 – biochemical, small-molecule microarray, residues 44-93, 635 nm fluorescence, primary screen (AID 1108).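 Also: E7 fragment applied at 1 µg/mL in TBST for 1 h at 4 C; score combines spot fluorescence with its signal to noise ratio.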 To be noted: fluorescence 635 nm, higher = more signal.
Experiment [12] can be described thus: hepatitis C replication reporter changes, two-sided – Huh7 cells, luciferase reporter, HCV replication inhibitor project, primary screen (AID 1109).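 Also: huh7 hepatoma cells harbouring a luciferase neomycin HCV replicon reporter; luciferase luminescence as measure of HCV replicon replication; test concentration not given here.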 To be noted: Huh7 HCV replicon luciferase reporter, 48 h; higher = more signal.
Experiment [13] has as its target Left-right determination factor 2 (Homo sapiens) (UniProt O00292). Briefly: small molecules binding LEFTY2 protein – biochemical, small-molecule microarray, 635 nm fluorescence scan, primary screen (AID 1110). Conditions: higher = more signal.
Experiment [14] deals with Calmodulin-1 (Homo sapiens) (UniProt P0DP23). In words: small molecules binding calmodulin-1 with EGTA – biochemical, small-molecule microarray, Cy5-labelled CALM1, profiling panel (AID 1111).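 Also: labelled calmodulin applied in Tris saline Tween buffer holding calcium plus EGTA and DTT.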 Conditions: Cy5-CALM1 binding fluorescence, higher = more signal.
Experiment [15] has the same target. In words: small molecules binding Ca-loaded calmodulin-1 – biochemical, small-molecule microarray, Cy5-labelled CALM1, plus calcium, artefact control for SMM control-protein annotation, profiling panel (AID 1112).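 Also: score merges spot fluorescence with signal to noise from triplicate slides.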 Conditions: Cy5-CALM1 binding fluorescence, higher = more signal.
The nature of experiment [16]: probe aWnt5a binding to arrayed compounds – biochemical, biotinylated probe, 635/667 nm fluorescence, primary screen (AID 1113).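 Also: score merges 667 nm fluorescence intensity with signal-to-noise per printed feature.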 Conditions: small-molecule microarray, higher = more signal.
Experiment [17] can be described thus: probe aShh binding to arrayed compounds – biochemical, biotinylated probe, 635/667 nm fluorescence, primary screen (AID 1114).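 Also: probe is biotin-labelled aShh protein from a stem cell growth factor screen; measures binding of labelled protein to compounds printed on the slide; score merges feature fluorescence at 667 nm with signal-to-noise.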 To be noted: small-molecule microarray, higher = more signal.
Experiment [18] can be described thus: probe aNog binding to arrayed compounds – biochemical, biotinylated probe, 635/667 nm fluorescence, primary screen (AID 1115).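 Also: probe is biotinylated aNog protein used at 0.15 µg/mL for 1 h at 4 C; z-score combines 667 nm fluorescence of each spot with its signal to noise.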 To be noted: small-molecule microarray, higher = more signal.
For experiment [19], the target named is Torsin-1A-interacting protein 1 (Homo sapiens) (UniProt Q5JTV8). Briefly: compound microarray binding of lysate hLAP1 – cell lysate, small-molecule microarray, COS7 lysate, 635/667 nm fluorescence, primary screen (AID 1116). To be noted: 635 nm fluorescence, higher = more signal.
For experiment [20], the target named is Alpha-bungarotoxin (Bungarus multicinctus) (UniProt P60615). Briefly: compounds binding labelled alpha-BTX control protein – biochemical, small-molecule microarray, Alexa647 label, 635/667 nm fluorescence, artefact control for SMM control protein annotation, profiling panel (AID 1117). To be noted: alpha-BTX-A647 binding fluorescence, higher = more signal.

Where “and” joins values, the source holds several entries; their conditions need not be identical. Equal values may be shown once. Calls of active or inactive are those of the source.

Sequence of Dickkopf-related protein 1 (Homo sapiens) (O94907 whole entry, looked up): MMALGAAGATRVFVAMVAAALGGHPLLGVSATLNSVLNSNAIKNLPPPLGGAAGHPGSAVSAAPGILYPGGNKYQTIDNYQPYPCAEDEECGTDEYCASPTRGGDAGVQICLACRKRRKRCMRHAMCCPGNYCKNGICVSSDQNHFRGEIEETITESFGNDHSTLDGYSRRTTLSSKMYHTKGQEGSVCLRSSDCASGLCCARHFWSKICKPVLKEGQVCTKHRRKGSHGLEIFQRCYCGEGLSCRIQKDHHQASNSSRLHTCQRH
Sequence of Left-right determination factor 2 (Homo sapiens) (O00292 whole entry, looked up): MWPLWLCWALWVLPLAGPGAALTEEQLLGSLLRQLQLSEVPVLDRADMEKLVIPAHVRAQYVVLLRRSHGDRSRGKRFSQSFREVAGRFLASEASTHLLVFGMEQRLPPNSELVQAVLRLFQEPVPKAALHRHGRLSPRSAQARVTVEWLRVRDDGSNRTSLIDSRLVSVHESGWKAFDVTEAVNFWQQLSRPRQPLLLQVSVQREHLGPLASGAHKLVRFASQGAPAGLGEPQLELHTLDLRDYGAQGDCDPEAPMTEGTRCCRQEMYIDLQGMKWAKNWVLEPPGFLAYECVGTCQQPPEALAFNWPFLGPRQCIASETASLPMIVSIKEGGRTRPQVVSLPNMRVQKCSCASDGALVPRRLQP
Sequence of Torsin-1A-interacting protein 1 (Homo sapiens) (Q5JTV8 whole entry, looked up): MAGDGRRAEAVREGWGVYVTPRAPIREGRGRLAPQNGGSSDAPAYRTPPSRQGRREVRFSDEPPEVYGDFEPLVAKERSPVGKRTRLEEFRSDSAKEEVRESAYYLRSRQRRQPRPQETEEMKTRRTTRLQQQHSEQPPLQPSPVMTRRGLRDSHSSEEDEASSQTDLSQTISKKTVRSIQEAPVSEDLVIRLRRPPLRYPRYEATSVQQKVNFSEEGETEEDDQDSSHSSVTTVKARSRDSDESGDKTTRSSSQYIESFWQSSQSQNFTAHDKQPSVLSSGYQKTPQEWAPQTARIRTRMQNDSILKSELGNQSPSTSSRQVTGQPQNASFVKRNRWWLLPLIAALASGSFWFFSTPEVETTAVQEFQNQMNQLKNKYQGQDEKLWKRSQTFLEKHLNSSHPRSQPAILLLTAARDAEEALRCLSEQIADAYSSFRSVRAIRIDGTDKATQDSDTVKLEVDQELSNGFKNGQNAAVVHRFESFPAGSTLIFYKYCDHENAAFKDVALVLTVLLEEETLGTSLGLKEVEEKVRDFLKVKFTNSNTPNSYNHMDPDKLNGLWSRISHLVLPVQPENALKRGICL
Sequence of Alpha-bungarotoxin (Bungarus multicinctus) (P60615 whole entry, looked up): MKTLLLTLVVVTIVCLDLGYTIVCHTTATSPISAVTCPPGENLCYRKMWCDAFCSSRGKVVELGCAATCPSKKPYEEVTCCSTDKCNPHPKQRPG
Sequence of Epidermal growth factor receptor (Homo sapiens) (P00533 whole entry, looked up): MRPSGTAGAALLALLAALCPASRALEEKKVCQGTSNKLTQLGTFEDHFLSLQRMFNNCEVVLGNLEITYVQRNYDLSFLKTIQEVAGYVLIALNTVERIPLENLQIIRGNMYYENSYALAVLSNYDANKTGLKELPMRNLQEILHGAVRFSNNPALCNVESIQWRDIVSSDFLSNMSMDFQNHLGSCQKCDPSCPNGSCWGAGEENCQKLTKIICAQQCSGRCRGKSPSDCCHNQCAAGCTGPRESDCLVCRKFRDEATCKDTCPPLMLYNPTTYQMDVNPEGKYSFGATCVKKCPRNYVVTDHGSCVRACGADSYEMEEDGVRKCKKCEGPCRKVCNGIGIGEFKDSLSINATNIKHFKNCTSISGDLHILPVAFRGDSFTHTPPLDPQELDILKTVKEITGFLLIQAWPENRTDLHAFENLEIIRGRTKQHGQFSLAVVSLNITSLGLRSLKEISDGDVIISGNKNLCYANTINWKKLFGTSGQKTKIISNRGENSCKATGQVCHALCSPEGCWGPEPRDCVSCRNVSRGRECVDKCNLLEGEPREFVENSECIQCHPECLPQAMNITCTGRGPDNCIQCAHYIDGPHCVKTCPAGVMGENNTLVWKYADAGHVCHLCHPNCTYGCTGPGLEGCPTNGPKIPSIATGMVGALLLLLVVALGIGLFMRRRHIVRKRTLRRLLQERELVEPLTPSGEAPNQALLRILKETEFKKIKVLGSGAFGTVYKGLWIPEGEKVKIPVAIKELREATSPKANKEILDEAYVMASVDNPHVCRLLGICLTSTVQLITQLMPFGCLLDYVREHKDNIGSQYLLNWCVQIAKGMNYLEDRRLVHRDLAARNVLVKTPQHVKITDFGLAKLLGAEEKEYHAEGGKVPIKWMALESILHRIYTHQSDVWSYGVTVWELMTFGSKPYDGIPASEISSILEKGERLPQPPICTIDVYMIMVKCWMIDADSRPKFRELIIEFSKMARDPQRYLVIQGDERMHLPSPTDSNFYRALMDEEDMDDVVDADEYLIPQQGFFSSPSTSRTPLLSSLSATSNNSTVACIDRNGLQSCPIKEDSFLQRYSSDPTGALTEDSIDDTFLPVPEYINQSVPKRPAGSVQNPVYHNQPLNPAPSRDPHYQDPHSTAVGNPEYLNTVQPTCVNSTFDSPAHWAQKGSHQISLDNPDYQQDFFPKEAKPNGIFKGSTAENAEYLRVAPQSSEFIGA
Sequence of Fibroblast growth factor 10 (Homo sapiens) (O15520 whole entry, looked up): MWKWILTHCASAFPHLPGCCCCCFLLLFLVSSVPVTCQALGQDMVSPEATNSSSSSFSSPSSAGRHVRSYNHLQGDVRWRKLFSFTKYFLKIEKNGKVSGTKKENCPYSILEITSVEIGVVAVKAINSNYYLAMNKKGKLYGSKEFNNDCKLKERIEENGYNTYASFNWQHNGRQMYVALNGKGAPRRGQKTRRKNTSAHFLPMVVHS
Sequence of Follistatin-related protein 3 (Homo sapiens) (O95633 whole entry, looked up): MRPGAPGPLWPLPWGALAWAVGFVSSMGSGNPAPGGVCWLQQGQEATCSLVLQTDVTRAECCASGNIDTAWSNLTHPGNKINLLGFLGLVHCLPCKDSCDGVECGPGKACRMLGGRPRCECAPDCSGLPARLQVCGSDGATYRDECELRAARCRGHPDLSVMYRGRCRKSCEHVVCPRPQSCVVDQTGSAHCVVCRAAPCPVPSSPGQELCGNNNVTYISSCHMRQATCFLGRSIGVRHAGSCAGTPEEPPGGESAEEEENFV

For `C=CCN(C(=O)C1N(CCOCCO)C(=O)C2C(C(=O)O)C3C=CC21O3)c1ccc(OC)cc1` (stereo not given), the composite z-score is -0.703 and 0.492 in experiment [1]; 0.0448 and 0.214 in experiment [2]; 0.787 and 1.07 in experiment [3]; -1.53 and -1.43 in [5]; -0.805 and -0.855 in experiment [6]; -1.33 and -3.15 in [7]. For the same compound, the composite z-score in [8] was -2.58 and -2.06; in experiment [9], -1.83 and -2.76; in experiment [10], -3.52 and -4.08; in [11], -0.754 and -1.72; in experiment [13] it was -2.03 and -2.77; in experiment [14], -0.315 and -1.35. Further, the composite z-score in [15] was 0.538 and -0.237; in experiment [16] it was -0.2 and -0.214; in experiment [17] it was -0.221 and -0.195; in experiment [18], 0.406 and 0.669; in [19] it was 1.38 and -0.149; in experiment [20], -1.18 and -2.65. For the same compound, the z-score was 0.503 (inactive) and 0.116 (inactive) in experiment [4]; 0.51 and -0.102 in experiment [12].

As for `C=C[C@@H](OC)[C@H](O)c1ccc(OC)c(O)c1`, the composite z-score was -1.12 and 0.402 in [1]; -0.42 and -0.521 in experiment [2]; -0.6 and -0.0832 in experiment [3]; 0.146 and -0.514 in experiment [5]; -0.374 and -0.669 in [6]; 0.526 and -1.08 in experiment [7]. Also, the composite z-score in [8] is 0.878 and -0.9; in experiment [9] it was 0.131 and -0.539; in [10], 1.27 and -0.492; in [11], -0.306 and -0.0635; in experiment [13], 0.861 and -0.46; in [14] it was -1.19 and -1.42. Moreover, the composite z-score is -0.799 and -0.187 in experiment [15]; -0.293 and -0.208 in experiment [16]; -0.289 and -0.138 in [17]; -0.321 and -0.347 in experiment [18]; 0.0742 and 0.111 in experiment [19]; -0.397 and 0.989 in experiment [20]. Further, the z-score in experiment [4] is -0.984 (inactive) and -1.14 (inactive); in experiment [12], 0.552 and -0.127.

For the compound `CCOC(=O)c1ccc(NC(=O)O[C@H]2[C@H](OC(=O)Nc3ccccc3)[C@@H](OC(=O)Nc3ccccc3)[C@@H](OC)O[C@@H]2CO)cc1`, the composite z-score in experiment [1] was 1.54 and 1.64; in experiment [2], 1; in [3], 0.861 and 0.911; in experiment [5], 1.13 and 1.42; in experiment [6] it was 1.24 and 1.34; in [7], 0.329 and 0.0234. The composite z-score was 1.34 and 1.42 in [8]; 0.414 and 0.17 in [9]; 0.375 and 0.563 in experiment [10]; 0.249 and 1.18 in [11]; 0.772 and 0.53 in experiment [13]; 2.04 and 1.81 in experiment [14]. Moreover, the composite z-score is 0.114 and -0.0271 in experiment [15]; 0.0618 and 0.199 in experiment [16]; 0.613 and 0.204 in [17]; 1.32 and 0.386 in [18]; 1.2 and 1.5 in experiment [19]; 2.04 and 1.85 in experiment [20]. Besides, the z-score in [4] was 1.59 (inactive) and -0.984 (inactive); in experiment [12] it was -3.3 and -1.82.

Take `CO[C@H]1COC(=O)[C@H](C)NC(=O)CC=C[C@@H](C)[C@H](OC)COC(=O)CC=C[C@@H]1C`: the composite z-score in experiment [1] is 0.523; in experiment [2], -0.785; in experiment [3], -1.62; in experiment [5] it was 0.504; in experiment [6], 1.04; in experiment [7], 1.49. Moreover, the composite z-score is 1.45 in experiment [8]; 1.62 in experiment [9]; 1.68 in experiment [10]; -1.05 in experiment [11]; 0.955 in experiment [13]; -0.884 in [14]. The composite z-score in experiment [15] was -0.822; in experiment [16], -0.0944; in experiment [17] it was -0.0337; in [18], -0.198; in experiment [19] it was 0.169; in experiment [20], -0.0006. For the same compound, the z-score in [4] was 0.506 (inactive); in [12], -0.885.

For the compound `C=CCN(CCCCC)C(=O)C1N(CCCCCCO)C(=O)C2C(C(=O)O)C3C=CC21O3` (stereo not given), the composite z-score in [1] is 1.34 and 1.33; in experiment [2], -0.3 and -0.257; in experiment [3] it was 0.933 and 0.677; in [5] it was -1.23 and -1.99; in experiment [6], -0.699 and -1.32; in experiment [7], -1.76 and -2.1. Further, the composite z-score was -2.21 and -0.897 in experiment [8]; -3.08 and -2.95 in [9]; -0.194 and -1.46 in experiment [10]; -0.37 and -0.151 in experiment [11]; -0.978 and -2.49 in experiment [13]; -1.53 and -0.747 in experiment [14]. The composite z-score in experiment [15] was -0.155 and 0.379; in [16], -0.256 and -0.258; in [17], -0.0626 and -0.156; in experiment [18] it was -0.0784 and -0.208; in [19] it was 0.257 and -1.03; in [20], -1.31 and -1.22. In addition, the z-score in experiment [4] was -0.372 (inactive) and 0.305 (inactive); in [12], -0.415 and -0.545.

Values taken from PubChem BioAssay.
